Measured values as given in PubChem BioAssay AID1159580 (chemical genetic matrix, 2015).
Out of some 5,500 compounds screened, about 2,000 (36%) were called active. About 18% were inconclusive and are not listed. Cut-off read from the data, not from the text of the source: active = normalized growth mostly below about 0.91 (no sharp cut-off); inconclusive = no clear call, values can overlap the other calls; inactive = mostly above about 0.92. Some of the results follow.

Test: chemical genetic growth profiling, strain panel (AID 1159580);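 note: tested at 20 µM; growth read once vehicle control cultures reached saturation at 30 °C; 1 = growth at the plate median or of vehicle wells; lower values mean less growth of the strain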
Settings: S. cerevisiae deletion strains, growth OD

Measured: normalized growth

COc1cccc(OC)c1OCCNCC1CSc2ccccc2O1 (configuration not stated)
inactive: locus YAL040C, strain CLN3, active compounds read low 1.01 | locus YDR363W, strain ESC2, active compounds read low 0.936 | locus YER002W, strain NOP16, active compounds read low 1.01 | locus YJR075W, strain HOC1, active compounds read low 0.985 | locus YMR263W, strain SAP30, active compounds read low 0.995 | locus YMR307W, strain GAS1, active compounds read low 1.01 | locus YNL175C, strain NOP13, active compounds read low 0.986 | locus YNL197C, strain WHI3, active compounds read low 1.02 | locus YNL224C, strain SQS1, active compounds read low 1 | locus YOR083W, strain WHI5 (second series), active compounds read low 0.966 | locus YPL241C, strain CIN2, active compounds read low 1

ONC(=Nc1ccccc1Cl)c1ccccc1Cl
active: locus YFR019W, strain FAB1, active compounds read low 0.714 | locus YHR030C, strain SLT2, active compounds read low 0.731 | locus YLR113W, strain HOG1, active compounds read low 0.839
inactive: locus YAR019C, strain CDC15, active compounds read low 0.999 | locus YBL105C, strain PKC1, active compounds read low 0.987 | locus YBR135W, strain CKS1, active compounds read low 0.992 | locus YBR136W, strain MEC1, active compounds read low 0.986 | locus YBR160W, strain CDC28, active compounds read low 0.993 | locus YDL017W, strain CDC7, active compounds read low 0.988 | locus YDL028C, strain MPS1, active compounds read low 0.985 | locus YDL101C, strain DUN1, active compounds read low 0.993 | locus YDL108W, strain KIN28, active compounds read low 0.979 | locus YDL132W, strain cdc53, active compounds read low 0.997 | locus YDL214C, strain PRR2, active compounds read low 0.824 | locus YDR052C, strain DBF4, active compounds read low 0.983 | locus YDR054C, strain cdc34, active compounds read low 0.992 | locus YDR226W, strain ADK1, active compounds read low 0.987 | locus YDR477W, strain SNF1, active compounds read low 0.859 | locus YER123W, strain YCK3, active compounds read low 0.688 | locus YER133W, strain GLC7, active compounds read low 0.833 | locus YFL009W, strain cdc4, active compounds read low 0.999 | locus YFL029C, strain CAK1, active compounds read low 0.996 | locus YFR003C, strain YPI1, active compounds read low 0.989 | locus YFR028C, strain CDC14, active compounds read low 0.997 | locus YGR040W, strain KSS1, active compounds read low 0.81 | locus YGR052W, strain FMP48, active compounds read low 0.786 | locus YGR092W, strain DBF2, active compounds read low 0.839 | locus YHR079C, strain IRE1, active compounds read low 0.889 | locus YHR082C, strain KSP1, active compounds read low 0.829 | locus YHR205W, strain SCH9, active compounds read low 0.875 | locus YIL147C, strain SLN1, active compounds read low 0.983 | locus YJL095W, strain BCK1, active compounds read low 0.697 | locus YJL128C, strain PBS2, active compounds read low 0.95 | locus YJL157C, strain FAR1, active compounds read low 0.785 | locus YJR016C, strain ILV3, active compounds read low 0.986 | locus YJR066W, strain TOR1 (second series), active compounds read low 0.729 | locus YJR066W, strain TOR1, active compounds read low 0.769 | locus YKL048C, strain ELM1, active compounds read low 0.922 | locus YKL067W, strain YNK1, active compounds read low 0.817 | locus YKL101W, strain HSL1, active compounds read low 0.854 | locus YKL193C, strain SDS22, active compounds read low 1 | locus YKL203C, strain TOR2, active compounds read low 0.891 | locus YLR133W, strain CKI1, active compounds read low 0.841 | locus YLR403W, strain SFP1, active compounds read low 0.832 | locus YML070W, strain DAK1, active compounds read low 0.786 | locus YMR001C, strain CDC5, active compounds read low 0.996 | locus YMR205C, strain PFK2 (second series), active compounds read low 0.83 | locus YMR277W, strain FCP1, active compounds read low 1 | locus YNL006W, strain LST8, active compounds read low 0.997 | locus YNL020C, strain ARK1, active compounds read low 0.809 | locus YNL161W, strain CBK1, active compounds read low 0.994 | locus YNL183C, strain NPR1, active compounds read low 0.86 | locus YNL207W, strain RIO2, active compounds read low 0.99 | locus YNL222W, strain SSU72, active compounds read low 0.993 | locus YNL307C, strain MCK1 (second series), active compounds read low 0.811 | locus YOL078W, strain AVO1, active compounds read low 0.993 | locus YOL136C, strain PFK27, active compounds read low 0.806 | locus YOR061W, strain CKA2, active compounds read low 0.69 | locus YOR119C, strain RIO1, active compounds read low 0.886 | locus YOR231W, strain MKK1, active compounds read low 0.836 | locus YOR329C, strain SCD5, active compounds read low 0.998 | locus YPL031C, strain PHO85, active compounds read low 0.824 | locus YPL153C, strain RAD53, active compounds read low 0.777 | locus YPL204W, strain HRR25, active compounds read low 0.859 | locus YPL209C, strain IPL1, active compounds read low 0.992 | locus YPL256C, strain CLN2, active compounds read low 0.904 | locus YPR025C, strain CCL1, active compounds read low 0.993 | locus YPR106W, strain ISR1, active compounds read low 0.99 | locus YPR111W, strain DBF20, active compounds read low 0.994 | strain NNK1, active compounds read low 0.992 | strain TSCII, active compounds read low 0.991
